Source: PubChem BioAssay (NCI)
Values joined by “and” are separate entries in the source; they are usually repeats but may differ in a detail not shown here. Equal values may be shown once. The panel holds about 83,000 compounds, 20% with a hit somewhere; the sample as a whole holds those more often.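 Plates (96-well) were seeded with cells, treated with compound at one concentration, and incubated for 48 hours before percent growth was determined.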 A number with no mark means an inactive call. Active and inactive are the calls of the source. Rule for the calls: active = growth percent below 10; inactive = the rest.

Legend:
Experiment in all cases: NCI-60 one-dose screen, 48 h (100 = growth as untreated, 0 = no growth, -100 = all killed)
Details in all cases: 10 µM unless noted
HCT-15 colon = system: HCT-15 colon
HT29 colon = system: HT29 colon
SNB-75 CNS = system: SNB-75 CNS
SNB-19 CNS = system: SNB-19 CNS
U251 CNS = system: U251 CNS
PC-3 prostate = system: PC-3 prostate
SK-MEL-5 melanoma = system: SK-MEL-5 melanoma
UACC-62 melanoma = system: UACC-62 melanoma
LOX IMVI melanoma = system: LOX IMVI melanoma
SK-MEL-2 melanoma = system: SK-MEL-2 melanoma
SN12C renal = system: SN12C renal
UO-31 renal = system: UO-31 renal
TK-10 renal = system: TK-10 renal
ACHN renal = system: ACHN renal
CAKI-1 renal = system: CAKI-1 renal
A498 renal = system: A498 renal
CCRF-CEM leukemia = system: CCRF-CEM leukemia
MOLT-4 leukemia = system: MOLT-4 leukemia
EKVX NSCLC = system: EKVX NSCLC
SK-MEL-28 melanoma = system: SK-MEL-28 melanoma

| Compound | growth (HCT-15 colon) | growth (HT29 colon) | growth (SNB-75 CNS) | growth (SNB-19 CNS) | growth (U251 CNS) | growth (PC-3 prostate) | growth (SK-MEL-5 melanoma) | growth (UACC-62 melanoma) | growth (LOX IMVI melanoma) | growth (SK-MEL-2 melanoma) | growth (SN12C renal) | growth (UO-31 renal) | growth (TK-10 renal) | growth (ACHN renal) | growth (CAKI-1 renal) | growth (A498 renal) | growth (CCRF-CEM leukemia) | growth (MOLT-4 leukemia) | growth (EKVX NSCLC) | growth (SK-MEL-28 melanoma) |
| --- | --- | --- | --- | --- | --- | --- | --- | --- | --- | --- | --- | --- | --- | --- | --- | --- | --- | --- | --- | --- |
| CC(C)C[C@H](NC(=O)[C@@H]1CCCCCCCCCCC(=O)N[C@@H](CC(=O)N2CCC[C@@H]2C2CCCC2)C(=O)N1)B(O)O | -36.7% (active) | -18% (active) | -77% (active) | 6.18% (active) | -50.7% (active) | 8.18% (active) | -92% (active) | -86.8% (active) | -93.3% (active) | -70.6% (active) | -88.9% (active) | -66.8% (active) | 0.691% (active) | 3.27% (active) | 7.24% (active) | -87.2% (active) | 44% | -19.9% (active) |  |  |
| COc1ccc2ccccc2c1/C=C1\SC(=Nc2ccc(O)cc2)NC1=O | 4.61% (active) | 0.351% (active) | 77.7% | 24.5% | 5.13% (active) | 21.5% | -53.6% (active) | 16.4% | -3.89% (active) | 27.1% | 6.03% (active) | 17.7% | 36.9% | 17% | 9.94% (active) | 93.5% | 2.89% (active) | 9.45% (active) | 15.8% |  |
| c1n[nH]cc1-c1nc2ccc3[nH]ncc3c2c2c1CC1(CC2)COC1 | 70.5% | 52.1% | -5.96% (active) | 47.4% | 39.5% |  | 44.7% | 18.7% | 38.5% | 18.3% | 38.9% | 95.7% | 49.2% | 54.6% | 12.3% | 38.6% | 30.3% | 32.8% | 78.6% | 44.5% |
| COc1ccc(/C=C/C(=O)c2ccc(OC)c(S(N)(=O)=O)c2)c(C(F)(F)F)c1 | -52% (active) | 6.34% (active) | 37.6% | -28.6% (active) | -64.7% (active) | 11.2% | 18.9% | 30.6% | -93% (active) | 60.8% | 8.16% (active) | 25.6% | 77.9% | 9.82% (active) | 24.7% | 195% | 2.27% (active) | -0.0099% (active) | 14.5% |  |
| N#CC1=C(c2cccs2)Nc2c(c(-c3ccccc3)nn2-c2ccccc2)C12C(=O)Nc1ccc(Br)cc12 (stereo not given) | -6.66% (active) | -32.8% (active) | -39.5% (active) | 7.99% (active) | -47.8% (active) | -3.33% (active) | 0.371% (active) | -52.3% (active) | -11.3% (active) | -17.2% (active) | -13.7% (active) | 6.38% (active) | 12.1% | -11% (active) | 9.64% (active) | -10.8% (active) | 1.86% (active) | -3.33% (active) | 7.42% (active) |  |
| Cc1ccc(C2CC(c3ccc(NC(=O)Nc4ccccc4)cc3)=NN2c2ccc(S(N)(=O)=O)cc2)cc1 (stereo not given) | -68% (active) | -62% (active) | -68.1% (active) | -99.8% (active) |  | -59% (active) | -96.6% (active) | -96.2% (active) | -100% (active) | -81.7% (active) | -91.6% (active) | -100% (active) | -81.4% (active) | -100% (active) | -98.2% (active) | -93% (active) | -17.7% (active) | -27.8% (active) | -95.1% (active) | -99.7% (active) |
| COc1ccc2[nH]cc(-c3cc4nc(-c5cn(C)c6ncccc56)cc(N)n4n3)c2c1 | -25.1% (active) | -59.1% (active) | 51.8% | 26% |  | 9.79% (active) | -56.5% (active) | 85.9% | -85.3% (active) | 97.2% | 26.2% | 12.3% | 78.1% | 7.66% (active) | -65.2% (active) | 116% | -34.3% (active) | -9.04% (active) | 55.1% | 82.6% |
| COc1ccc2[nH]c(O)c(N=Nc3nc(-c4ccc(Cl)cc4)cs3)c2c1 | -53.3% (active) | -18.4% (active) | -66.9% (active) | 24.1% |  | -10.5% (active) | 8.45% (active) | -32.3% (active) | -54.9% (active) | 14% | -69.2% (active) | -61.4% (active) | 7.57% (active) | -79.1% (active) | -37.6% (active) | -89.7% (active) | 15.7% | -16.5% (active) | -3.25% (active) | -24.2% (active) |
| COc1ccc(Nc2ncnc3sc4c(c23)CCN(Cc2ccccc2)C4)cc1 | 74.9% | 98.1% | 89.2% | 90.8% |  | 68.8% | 70.4% | 43.5% | 52.2% | 87.4% | 85.4% | 49% | 109% | 77% | 52% | 91.9% | 73.5% | 62.4% | 75.8% | 99.8% |
| Cc1ccc(C2CC(c3ccc(S(=O)(=O)NCCNc4nc(N(C)C)nc(N5CCOCC5)n4)cc3)=Nc3c(N)nc(N)nc3N2)cc1 (stereo not given) | 44.5% | 17.9% | 59.5% | 57.3% | 50.6% |  | 34.5% | 71.1% | 17.7% | 86.2% | 51.5% | 36.9% | 96.4% | 68.2% | 43.4% | 105% | 17.3% | 3.09% (active) | 38.4% | 71.1% |
| COc1ccc(-c2nnc3c(/C=C/c4ccc(Br)cc4)nc4ccccc4n23)cc1 | -60.7% (active) | -34.1% (active) | 83.4% | 86.3% | 68.4% |  | 49.4% | 40.8% | -87.9% (active) | 92.9% | -22.7% (active) | 41.1% | 99.4% | 23% | 27.8% | 92.6% | 8.22% (active) | 1.9% (active) | 54% |  |
| CSc1ccc(OCc2nc3ccccc3n2-c2cccc(NS(C)(=O)=O)c2)cc1 | 115% and 93.4% | 109% and 110% | 79.6% and 68.9% | 102% and 85.6% | 104% and 76.9% |  | 98% and 104% | 86.1% and 100% | 88.9% | 104% and 107% | 118% and 96.6% | 59.5% and 78.4% | 118% and 128% | 90.8% and 94.9% | 76.7% and 85% |  | 96.7% and 98.6% | 96.7% and 97.4% | 103% and 81.3% | 119% and 99.1% |
